From PubChem
KCNQ2 pot: potentiators of rat KCNQ2 potassium channel; O88943; CHO-K1 KCNQ2, FluxOR thallium flux fluorescence; hits give high values; B-score at 10 µM; actives 0.54% (n = 310,000); AID 2239;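 active means fluorescence ratio B-score at least 3 SD of library B-scores, with initial fluorescence B-score within 3 of them, cut at about 5.3 in these data; same plate scores as AID 2156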;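 further: B-score of peak minus minimum over baseline fluorescence ratio after K+ and Tl+ stimulus; positive B-score means potentiation of KCNQ2 with more thallium influx and brighter signal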
Target sequence (O88943 whole entry, looked up): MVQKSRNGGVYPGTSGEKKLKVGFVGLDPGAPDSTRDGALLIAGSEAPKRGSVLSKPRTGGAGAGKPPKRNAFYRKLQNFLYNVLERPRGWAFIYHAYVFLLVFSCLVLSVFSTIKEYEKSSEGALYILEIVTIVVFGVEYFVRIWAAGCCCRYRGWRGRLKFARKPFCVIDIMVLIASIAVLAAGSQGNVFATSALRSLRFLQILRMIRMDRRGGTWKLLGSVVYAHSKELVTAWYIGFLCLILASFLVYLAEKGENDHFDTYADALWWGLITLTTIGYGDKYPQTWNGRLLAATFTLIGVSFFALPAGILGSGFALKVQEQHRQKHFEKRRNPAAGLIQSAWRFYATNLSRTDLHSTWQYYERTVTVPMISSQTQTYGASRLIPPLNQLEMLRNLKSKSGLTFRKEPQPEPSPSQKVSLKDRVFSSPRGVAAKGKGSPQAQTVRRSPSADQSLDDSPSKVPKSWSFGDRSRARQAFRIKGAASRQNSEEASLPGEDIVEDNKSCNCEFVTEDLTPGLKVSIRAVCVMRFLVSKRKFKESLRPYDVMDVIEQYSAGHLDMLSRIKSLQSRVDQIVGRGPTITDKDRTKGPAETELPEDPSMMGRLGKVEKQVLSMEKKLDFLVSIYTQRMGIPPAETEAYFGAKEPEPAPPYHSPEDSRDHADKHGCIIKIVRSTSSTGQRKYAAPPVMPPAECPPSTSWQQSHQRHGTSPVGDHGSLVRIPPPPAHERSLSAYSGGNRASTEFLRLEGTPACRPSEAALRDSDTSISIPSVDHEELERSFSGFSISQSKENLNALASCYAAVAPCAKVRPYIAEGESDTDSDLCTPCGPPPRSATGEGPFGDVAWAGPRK
KCNQ2 block: blocks the rat KCNQ2 potassium channel; B-score at 10 µM; actives 1.1% (n = 310,000); CHO-K1 KCNQ2, FluxOR thallium flux, 20 min; hits give low values;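 active means fluorescence ratio B-score at most minus 3 library SDs, with starting brightness B-score within 2 library SDs, cut at about -5.5 in these data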
KCNQ2 inh conf: confirmation of rat KCNQ2 potassium channel inhibitors | AID 493025 | actives 57% (n = 1,000) | shares compounds with KCNQ2 block | KCNQ2-expressing cells, thallium flux, inhibition; hits give low values | activity change, negative = inhibition, % at 10 µM;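 further: 0% = vehicle wells and values are ratio percent relative to vehicle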
KCNQ1 spec: selectivity of KCNQ2 inhibitors against human KCNQ1. shares compounds with KCNQ2 block. AID 493026. actives 15% (n = 1,000). activity change, negative = inhibition, % at 10 µM. KCNQ1-expressing cells, FluxOR thallium flux fluorescence; hits give low values;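 active means activity change at least 3 SD of negative controls below their mean in both duplicate wells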;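 further: CHO cells stably transfected with KCNQ1 and depolarized by potassium stimulus; peak minus minimum fluorescence over baseline after thallium addition; 0% = vehicle negative control and -100% = blank without thallium stimulus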
CHO parental ctr: KCNQ2 inhibitor counter-screen hit in parental CHO cells; shares compounds with KCNQ2 block; thallium flux counter-screen; hits give low values; activity change, % at 10 µM; actives 14% (n = 1,000);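 further: 0% = vehicle negative controls with stimulus buffer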
KCNQ2 patch conf: confirmation of rat KCNQ2 potassium channel inhibitors; KCNQ2-expressing cells, automated patch clamp current; AID 588531; shares compounds with KCNQ2 block; actives 49% (n = 550); calls only at 10 µM
Kir21 confirm: confirmation of mouse Kir2.1 potassium channel inhibitors | Kir2.1-expressing cells, FluxOR thallium flux fluorescence; hits give low values | actives 41% (n = 2,300) | shares compounds with KCNQ2 pot | AID 2032 | Tl flux remaining, % of negative control (hits give low values), % at 10 µM;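 active means Primary-screen hit whose thallium flux fell at least 3 control SD below untreated wells in both duplicates, with normal baseline fluorescence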;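 further: 0% = blank wells without stimulus and 100% = stimulated no-compound controls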
HEK293 Tl flux: counter-screen for Kir2.1 inhibitors: effect in parental HEK293 cells | shares compounds with KCNQ2 pot | FluxOR thallium flux fluorescence; 0% = unstimulated blank wells | FluxOR signal as % of negative control (100 = no effect), % at 10 µM | actives 19% (n = 2,300);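 active means dye signal at least 3 control SD above or below untreated wells in both duplicates, raw fluorescence within 3, either direction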;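 further: percent is based on the flux ratio of peak minus minimum fluorescence over baseline F0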
* = called active by the depositor; i = inactive; / = no result given; + = active, no number. The list is not random: actives were taken first. Their share in the collection is about 1.6%. Unless noted, how the calls were made is not given here.

SMILES	KCNQ2 pot	KCNQ2 block	KCNQ2 inh conf	KCNQ1 spec	CHO parental ctr	others
CCCCSc1nc(NCc2ccco2)c2c3c(sc2n1)COC(C)(C)C3	/	i	/	/	/
CN(C)S(=O)(=O)c1ccc(N2CCCC2)c(C(=O)NNC(=O)COc2ccccc2Cl)c1	/	i	/	/	/
Cc1ccc(NC(=O)CN(C)C(=O)Cc2c(Cl)cccc2Cl)cc1	/	i	/	/	/
Cc1ccc(C(=O)NCC(c2ccco2)N2CCc3ccccc3C2)cc1C (stereo not given)	-8.8	-8.8*	-28%*	i	i
CCC1(C)Cc2ccccc2-c2nc(NN)[nH]c(=O)c21 (stereo not given)	/	i	/	/	/
FC(F)(F)c1cc(C(F)(F)F)c2ccc(N3CCN(c4ccc(Cl)cc4)CC3)nc2n1	1.8	i	/	/	/
COc1ccc2oc(C(=O)OCC(=O)N(Cc3ccccc3)C(C)(C)C)c(C)c2c1	-9.4	-9.4*	i	i	i
Cc1cc([N+](=O)[O-])cc(/C=N\NC(=O)C2COc3ccccc3O2)c1O (stereo not given)	4.9	i	/	/	/
N=c1c2c(-c3ccccc3)c(-c3ccccc3)n(Cc3ccco3)c2ncn1CCO	-7	-7*	i	i	i	Kir21 confirm=37%*;HEK293 Tl flux=i
Cc1ccnc(NC(=O)Cn2c(=O)oc3ccccc32)c1	0.2	i	/	/	/
CCOC(=O)C1C(=O)C=C(c2ccc(C)cc2)CC1c1ccccc1 (stereo not given)	-7.2	-7.2*	-26%*	i	i	KCNQ2 patch conf=i
C/C=C/c1ccc(OCC(O)CN2CCCCC2CC)c(OC)c1 (stereo not given)	/	i	/	/	/
c1ccc(Nc2nc(-c3ccccn3)cs2)cc1	0.81	i	/	/	/
CC(NC(=O)c1ccc(Br)cc1)c1ccccc1 (stereo not given)	2.6	i	/	/	/
CCn1cnc2cc(NCc3nc4ccccc4n3Cc3ccccc3)ccc21	-8.5	-8.5*	-34%*	i	i	KCNQ2 patch conf=+
CCn1c(SCC(=O)Nc2ccc(OC)cc2)nc2c(c1=O)SCC2	0.13	i	/	/	/
CS(=O)(=O)N1CCN(C(=O)Cc2ccccc2Cl)CC1	/	i	/	/	/
CCOC(=O)C1=C(C)NC(=O)NC1c1cn(-c2ccccc2)nc1-c1cccs1 (stereo not given)	/	i	/	/	/
COc1ccc(CNC(=S)Nc2ccccc2)cc1	0.44	i	/	/	/
c1ccc(-c2nc(NCCCN3CCOCC3)c3ccccc3n2)cc1	0.42	i	/	/	/
COc1ccc(S(=O)(=O)Nc2ccccc2SC)cc1C	/	i	/	/	/	Kir21 confirm=54%*;HEK293 Tl flux=i
N#C/C(=C/c1ccc(N2CCCCCC2)o1)c1cccc(F)c1	/	i	/	/	/
Cc1ccc(C(=O)N/C(=C\c2ccc(-c3ccc(Br)cc3)o2)C(=O)NCCCN(C)C)cc1	-8.2	-8.2*	-31%*	i	i	KCNQ2 patch conf=i;Kir21 confirm=i;HEK293 Tl flux=i
CC(C)Cn1cnc2c(c(-c3ccccc3)c(-c3ccccc3)n2Cc2ccco2)c1=N	-10	-10*	i	i	i	Kir21 confirm=i;HEK293 Tl flux=134%*
COc1cccc(NC(=O)CSC2=NN3CCCC(=O)N=C3S2)c1	/	i	/	/	/
Clc1ccc(/C(Cc2nc3ccccc3[nH]2)=N\Nc2ccccc2)cc1	-6.6	-6.6*	-38%*	i	i	KCNQ2 patch conf=i
O=C(NC(=S)Nc1nc2c(s1)CCCC2)c1ccccc1	3.9	i	/	/	/
Cc1cccc(-n2nnnc2SCc2csc(-c3ccccc3)n2)c1	-7.2	-7.2*	-32%*	i	i	KCNQ2 patch conf=+
